In PubChem BioAssay (NCATS):
Several values for one entry are separate records, joined by “and”; a condition that tells them apart may be missing. Identical values can stand only once. Inconclusive results are not listed. Entries that show only a call come without a potency. Values without a mark were called inactive. Activity calls are given as the source filed them. Calls follow the shape of the dose curve; as a rule, active = well fitted inhibition curve with a large enough effect; inconclusive = small, poorly fitted or top-dose-only effect; inactive = flat fitted curve, though single readings scatter.

Experiments:
[1] = target: Calcium and integrin-binding protein 1 (Homo sapiens) (UniProt Q99828); experiment: Primary qHTS for Identification of Calcium Integrin Binding Protein 1 (CIB1) Competitor (AID 1508620);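 also: GST tagged CIB1 binding a fluorescein labelled alphaIIb integrin peptide tracer; top concentration of the series differs between compounds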
Sequence of Calcium and integrin-binding protein 1 (Homo sapiens) (Q99828 whole entry, looked up): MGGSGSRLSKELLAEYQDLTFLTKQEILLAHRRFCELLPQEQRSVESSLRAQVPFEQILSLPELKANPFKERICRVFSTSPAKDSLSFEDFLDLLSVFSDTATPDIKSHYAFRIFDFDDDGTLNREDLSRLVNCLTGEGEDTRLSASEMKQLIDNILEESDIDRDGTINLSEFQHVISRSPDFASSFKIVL
Summary of the method: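 Fluorescence polarization competition: GST-tagged CIB1 (1 uM final) preincubated with compound 15 min at room temperature, then FITC-labelled alphaIIb peptide (100 nM final) added. After 15 min at room temperature, polarization read at Ex 480/Em 540.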

[2] = Primary qHTS for inhibitors of nuclear receptor binding SET domain protein 2 (NSD2) in an isogenic RCH-ACV NSD2 p.E1099K mutant (9B) (AID 1645876); also: nearly all actives have a fitted effect of over 70% in size; also: potency is read from the fitted curve at half-maximal effect

Cc1cn(C2C=CC(CO)O2)c(=O)[nH]c1=O (centres undefined)
Potency [1]: inactive
Potency [2]: inactive

C/C(=C\CC[C@@H](C)[C@H]1CC(O)[C@@]2(C)C3CC[C@H]4C(C)(C)[C@@H](OC5OCC(O)C(O)C5OC5OC(CO)C(O)C(O)C5O)CC[C@@]45C[C@@]35CC(O)[C@]12C)C(=O)O (some centres undefined)
Potency [1]: inactive
Potency [2]: inactive

CCOC(=O)C(CCc1ccccc1)NC(C)C(=O)N1C(=O)N(C)CC1C(=O)O (centres undefined)
Potency [1]: inactive
Potency [2]: inactive

C=C[C@H]1C(O[C@@H]2O[C@H](CO)[C@@H](O)[C@H](O)[C@H]2O)OC=C2C(=O)N3CCc4c([nH]c5ccccc45)[C@H]3C[C@H]21 (some centres undefined)
Potency [1]: inactive
Potency [2]: inactive

O=C(c1ccc(/C=C/c2n[nH]c3ccccc23)cc1)N1CCNCC1
Potency [1]: inactive
Potency [2]: 649 nM (active) and 2.63 µM (active)

CC(=O)O[C@@](C)(C(=O)/C=C/C(C)(C)O)[C@H]1[C@H](O)C[C@@]2(C)[C@@H]3CC=C4[C@@H](C=C(O)C(=O)C4(C)C)[C@]3(C)C(=O)C[C@]12C
Potency [1]: inactive
Potency [2]: 502 nM (active)

Clc1cc2c(NC3CCCC3)nnc(-c3ccncc3)c2cc1Cl
Potency [1]: inactive
Potency [2]: inactive

O=C(O)c1ccc(OC2OC(CO)C(O)C(O)C2O)cc1 (centres undefined)
Potency [1]: inactive
Potency [2]: inactive

Nc1ncnc2c1ncn2CCNCCCCCO
Potency [1]: inactive
Potency [2]: inactive

C=C[C@@](C)(O)CC/C=C(\C)C(=O)O[C@@H]1[C@@H]2O[C@]2(C)[C@H]2[C@H](O[C@@H]3O[C@H](CO)[C@@H](O)[C@H](O)[C@H]3O)OC=C[C@@]12O
Potency [1]: inactive
Potency [2]: inactive

CC1(C)CC[C@]2(C(=O)O)CC[C@]3(C)C(=CCC4[C@@]5(C)C[C@@H](O)[C@H](O)C(C)(C)C5CC[C@]43C)C2C1 (some centres undefined)
Potency [1]: inactive
Potency [2]: inactive

COc1ccc2nc(S(=O)(=O)Cc3ncc(C)c(OC)c3C)[nH]c2c1
Potency [1]: inactive
Potency [2]: inactive

FC(F)(F)c1ccc(Nc2nc(-c3c(C(F)(F)F)nc4ccccn34)cs2)cc1
Potency [1]: inactive
Potency [2]: 417 nM (active)

CC/C=C\CCO[C@@H]1O[C@H](CO)[C@@H](O)[C@H](O)[C@H]1O
Potency [1]: inactive
Potency [2]: inactive

C[C@@H]1CC[C@]2(C(=O)O[C@@H]3O[C@H](CO)[C@@H](O)[C@H](O)[C@H]3O)CC[C@]3(C)C(=CCC4[C@@]5(C)C[C@@H](O)[C@H](O)[C@@](C)(C(=O)O[C@H]6[C@H](O)C[C@@]7(C)C(CC[C@]8(C)C7CC=C7[C@H]9[C@](C(=O)O[C@@H]%10O[C@H](CO)[C@@H](O)[C@H](O)[C@H]%10O)(CC[C@@H](C)[C@@]9(C)O)CC[C@]78C)[C@@]6(CO)C(=O)O)C5CC[C@]43C)[C@@H]2[C@]1(C)O (some centres undefined)
activity change, negative = inhibition [1]: 3.8% [at 12.4 µM]
outcome [2]: inactive [at 9.23 µM]

CC1=CC(=O)CC(C)(C)C1CCC(C)O[C@@H]1O[C@H](CO[C@@H]2OC[C@@H](O)[C@H](O)[C@H]2O)[C@@H](O)[C@H](O)[C@H]1O (some centres undefined)
Potency [1]: inactive
Potency [2]: inactive

C=C1CC[C@@H]2[C@@](C)(CO[C@@H]3O[C@H](CO)C(O)[C@H](O)C3O)[C@H](O)CC[C@@]2(C)[C@@H]1CC/C(C)=C/CO (some centres undefined)
Potency [1]: inactive
activity change, negative = viability loss [2]: 3.18% [at 9.23 µM]

CC1(C)CC2C(C1)C(C)(O)C13CC1(COC3=O)C2O (centres undefined)
Potency [1]: inactive
Potency [2]: inactive

COc1cc(O)c2c(c1)C1=C[C@H](O)[C@@H](O)C[C@]1(C)OC2=O
Potency [1]: inactive
Potency [2]: inactive

CC1=CC2C(CC1OC1OC(CO)C(O)C(O)C1O)C(C)CC(=O)C2C(C)C (centres undefined)
Potency [1]: inactive
Potency [2]: inactive

O=C(O)c1cn(C2CC2)c2cc(N3C[C@@H]4C[C@H]3CN4)c(F)cc2c1=O
Potency [1]: inactive
Potency [2]: inactive

CO[C@H]1/C=C/C=C/C=C/C[C@H](OC(=O)[C@@H](C)NC(=O)C2CCCCC2)[C@H](C)[C@@H](O)/C(C)=C/CCc2cc(O)cc(c2)NC(=O)C1
Potency [1]: inactive
Potency [2]: 342 nM (active)

Cc1c(CN2CCN(C(=O)C(C)O)CC2)sc2c(N3CCOCC3)nc(-c3cnc(N)nc3)nc12 (centres undefined)
Potency [1]: inactive
Potency [2]: 57.8 nM (active)

CC1C(=O)OCC2=CCN3CCC(OC(=O)C(C)(O)C1(C)O)C23 (centres undefined)
Potency [1]: inactive
Potency [2]: inactive

CCC(O)C(C)C1CCC(C(C)C(=O)O)O1 (centres undefined)
Potency [1]: inactive
Potency [2]: inactive

CCOc1ccc2nc(SCCN3CCOCC3)[nH]c2c1
Potency [1]: inactive
Potency [2]: inactive

C[C@@H]1CC[C@]2(C(=O)O)CC[C@]3(C)C(=CCC4[C@@]5(C)CC[C@H](O)C(C)(C)C5C(O)C[C@]43C)[C@@H]2[C@]1(C)O (some centres undefined)
Potency [1]: inactive
Potency [2]: inactive
